# Laboratory results taken from ChEMBL document CHEMBL3433997, “St. Jude Leishmania screening dataset” (2016).
# Molecular target: Solute carrier family 2, facilitated glucose transporter member 1 (Homo sapiens) (UniProt P11166)
# Test: ST_JUDE_LEISH: Cytotoxicity at 2uM final concentration against transgenic Leishmania Mexicana promastigotes LmGLUT1 that are glucose transport deficient and complemented with the human glucose transporter GLUT1. Activity is measured by DNA content using SYBR green in vitro
# Assay type: functional
# Solute carrier family 2, facilitated glucose transporter member 1 (Homo sapiens), sequence (P11166 whole entry): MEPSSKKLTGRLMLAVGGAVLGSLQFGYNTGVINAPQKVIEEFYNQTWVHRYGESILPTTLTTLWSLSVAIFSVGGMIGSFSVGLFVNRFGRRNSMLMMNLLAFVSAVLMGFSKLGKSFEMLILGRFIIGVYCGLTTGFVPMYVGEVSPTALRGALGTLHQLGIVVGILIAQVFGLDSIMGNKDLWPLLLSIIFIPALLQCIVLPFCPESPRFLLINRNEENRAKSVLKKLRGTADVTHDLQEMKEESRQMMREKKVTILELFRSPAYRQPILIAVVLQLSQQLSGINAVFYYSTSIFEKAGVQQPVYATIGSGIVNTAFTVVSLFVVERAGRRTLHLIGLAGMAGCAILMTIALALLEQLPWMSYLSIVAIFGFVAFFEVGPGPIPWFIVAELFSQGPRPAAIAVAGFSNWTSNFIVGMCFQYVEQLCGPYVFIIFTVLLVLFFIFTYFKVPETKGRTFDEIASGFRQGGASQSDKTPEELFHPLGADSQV
row,Compound,inhibition [%]
1,CC(Nc1ncc(-c2ccsc2)c(-c2nccs2)n1)c1ccc2c(c1)OCCO2 (centres undefined),5.89
2,Cc1ccc2[nH]c(C)cc(=NN=Cc3ccc(Cl)cc3)c2c1,-0.11
3,O=C(Cc1ccc(-n2cnnn2)cc1)N(Cc1cncn1Cc1cccc(C(F)(F)F)c1)CC1CC1,-1.26
4,CCc1n[nH]c(C(=O)Nc2cccc(N3CCCC3)c2)c1C,0.38
5,CN(Cc1cccc(F)c1)C1CCN(c2cc(NC(=O)c3ccc(F)cc3)ccn2)CC1,6.99
6,COc1cc(C(=O)NC2CCc3ccccc32)cc(Cl)c1OC (centres undefined),-4.04
7,COCC(C)n1c(C)cc(C(=O)CSc2nnc(Nc3ccccc3)s2)c1C (centres undefined),1.18
8,COc1ccc2nccc([C@@H](O)CN3CCC(NC(=O)Cc4cc5ccccc5s4)CC3)c2c1,8.41
9,CCOc1cc(C(=O)NC2CC(C)(C)NC(C)(C)C2)ccc1-c1nc2cc(Cl)ccc2[nH]1,1.25
10,CCNc1cc(C)nc(Nc2ccc(NC(=O)c3cccs3)cc2)n1,4.59
11,CCN(CC)CCN(Cc1ccc(-c2ccc(C(F)(F)F)cc2)cc1)C(=O)Cn1c(CCc2cccc(C#N)c2)nc(=O)c2ccccc21,2.68
12,O=C(Nc1ccc(C(=O)Nc2cccc(C3=NCCN3)c2)cc1)Nc1ccc(C2=NCCN2)cc1,-1.17
13,CCOC(=O)c1cn(CC)c2cc(OCc3ccccc3)ccc2c1=O,0.45
14,O=C(Nc1ccc(-c2ccc(-c3nc4cc(C(F)(F)F)ccc4[nH]3)s2)cc1)c1c[nH]cn1,3.09
15,CCOC(=O)CNC(=O)N(CCN(Cc1ccccc1)C(=O)NCC(=O)OCC)Cc1ccccc1,0.94
16,COc1ccc(-c2cnc(N)c(-c3ccc(C(N)=O)cc3)c2)cc1OC,3.97
17,Cc1ccc2[nH]c3c(NCCCN(C)C)ncnc3c2c1,-1.63
18,O=C(NCCCCN1CCN(c2cccc3c2OCCO3)CC1)c1ccc(NC(=O)c2cc(Cl)cc(Cl)c2)cc1,2.62
19,CCOc1cc(C)ccc1C1CCN(CCN2CCC(CNC(=O)c3ccc(-c4ccc(C(F)(F)F)cc4)cc3)CC2)CC1,0.7
20,O=C(CN1CCN(C(=O)c2ccco2)CC1)Nc1ccccc1Br,-1.39

row,Compound,inhibition [%]
1,COc1ccc2nc(Nc3nc(-c4ccccn4)cs3)sc2c1,11.7
2,CN(C)CCOC(=O)C1(O)CCC2CC1C2(C)C (centres undefined),2.52
3,CCCCCCCC/C=C\CCCCCCCC(=O)NCc1ccc(O)c(OC)c1,8.15
4,O=C(Nc1ccc(C(F)(F)F)cc1)c1ccc(NCCCN2CCCCCC2)c([N+](=O)[O-])c1,5.54
5,CN(C)CCN(C)Cc1cccc(-c2ccc3c(Nc4cc(O)c(Cl)cc4F)ccnc3c2)c1,1.45
6,CC(C)(NCc1ncc[nH]1)c1nc(-c2ccc(Cl)c(O)c2)c(-c2ccncc2)[nH]1,2.76
7,CC(=O)Oc1c(Cl)c(C)nc(C)c1-c1ccc(Oc2ccc(Cl)cc2)cc1,9.11
8,Cc1cc(N[C@@H](Cc2ccccc2)C(=O)NCCc2ccccc2)nc(NCCc2ccc(F)cc2)n1,-1.91
9,Cc1cc(Cl)c(S(=O)(=O)N(C)c2ccccc2)cc1OCC(=O)NC1CCCCC1,1.65
10,COc1ccc(CNC(=O)NC2CCN(c3ccnc(Nc4ccc(OC)cc4)n3)C2)cc1 (centres undefined),1.61
11,O=C(Nc1cccc(-c2nn3ccccc3c2-c2ccnc(Nc3cccc(F)c3)n2)c1)c1c(F)ccc(F)c1Cl,9.38
12,CC1(C)N=C(N)N=C(N)N1CCc1ccccc1,11.6
13,N#Cc1cc(C(=O)Nc2ccccc2)c(N)nc1SCC(=O)Nc1ccc(Br)cc1,8.21
14,O=C(NCCc1ccc(Cl)c(Cl)c1)c1ccc(CNC(=O)c2ccc(O)c(-c3ccc(Cl)c(Cl)c3)c2)cc1,0.99
15,COc1nc2c(CCN3CC[C@@H](NCc4cc(C#N)c5c(c4)CCO5)[C@@H](O)C3)ccnc2cc1F,7.43
16,O=C(NCCCCCN1CCC(c2c[nH]c3ccccc23)CC1)Nc1cccc(I)c1,14.6
17,COc1ccc(-c2cccc(NC(=O)c3cccc(Cl)c3)c2)cc1CN1CCN(C)CC1,11.2
18,COc1cc(NCCCCCNc2cc(Cl)nc3ccccc23)nc2ccccc12,1.24
19,COc1ccc2ncc(F)c(CCN3CCC(NCc4cc(C)c5c(c4)OCCO5)CC3)c2n1,11.1
